Consider 55 compounds from PubChem BioAssay AID485297 (National Center for Advancing Translational Sciences (NCATS), 2010).

SMILES strings stand for the structures. Screen size: about 320,000 compounds; about 9,100 (2.8%) were called active. Roughly 3% stayed inconclusive and do not appear here. Calls follow the shape of the dose curve; as a rule, active = well fitted activation curve with a large enough effect; inconclusive = small, poorly fitted or top-dose-only effect; inactive = no such curve, though single readings can be large or run the other way. What follows is part of a selection rich in actives, with near analogues and random picks from the rest.
Potency is read from the fitted curve at half-maximal effect.

The nature of this experiment: qHTS Assay for Rab9 Promoter Activators. Also: nearly all actives have a fitted effect of over 60% in size. As to activation, negative = inhibition: % of control where 0% means no effect. As to conditions: Huh7 Rab9 promoter-luciferase reporter, luminescence, 24 h; series mostly up to 9.22 µM; activation, negative = inhibition: at the top concentration. The method in brief:
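Stable Rab9-luc Huh7, 1500 cells/well, 2 h settle; cmpd in DMSO, 24 h, 37 °C/5% CO2; luciferase reagent 10 min RT; luminescence.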
For orientation: Quantitative high-throughput screening tests each substance at several concentrations.
Take `CC1CN/C(=C\C(=O)c2ccc(Br)cc2)C(=O)N1` (stereo not given): the Potency was 501 nM (active).

Regarding `CCCCN(C(=O)C1=NN(c2cc(C)ccc2C)C(=O)CC1)c1c(N)n(CCC)c(=O)[nH]c1=O`, the “activation, negative = inhibition” value is 0.441% (inactive).

As to `CNS(=O)(=O)c1cccc(C(=O)OCC(=O)N2c3ccccc3NC(=O)C2(C)C)c1`, the “activation, negative = inhibition” value was -3.9% (inactive).

As to `CCCCSc1nnc(-c2ccc(NC(=O)CC)cc2)n1C`, the “activation, negative = inhibition” value was -0.478% (inactive).

Consider `Cc1ccn(CCC(=O)N2c3ccccc3CC2C)n1` (stereo not given), for which the “activation, negative = inhibition” value is -0.165% (inactive).

Consider `O=C(CNS(=O)(=O)c1ccc2ccccc2c1)Nc1ccc(F)c(F)c1F`, for which the “activation, negative = inhibition” value was -2.94% (inactive).

As for `CN(C)c1nnnn1-c1ccc(Cl)cc1`, the “activation, negative = inhibition” value was 2.01% (inactive).

Regarding `CCOc1ccc(NC(=O)CN(C)C(=O)CSc2ccccc2)cc1OCC`, the “activation, negative = inhibition” value is 0.0845% (inactive).

Consider `O=[N+]([O-])c1cc(S(=O)(=O)NCCc2ccccn2)ccc1Cl`, for which the “activation, negative = inhibition” value is 1.61% (inactive).

Regarding `NS(=O)(=O)c1ccc2nc(NC(=O)CS(=O)(=O)c3ccc(F)cc3)sc2c1`, the “activation, negative = inhibition” value is 7.22% (inactive).

As to `COc1ccc(-c2sc3ccc(OC)cc3c2C#Cc2ccccn2)cc1`, the “activation, negative = inhibition” value is -0.366% (inactive).

`O=C(Nc1ccccc1)N1CCC(C(=O)N2CCN(Cc3ccccc3)CC2)CC1`: the “activation, negative = inhibition” value is 7.55% (inactive).

Turning to `CC(=O)NCCc1nc2cc(NC(=O)c3ccccc3)ccc2n1C`, the Potency was 3550 nM (active).

For `CCOC(=O)c1sc(N)c(C#N)c1COC(=O)C1=COCCO1`, the “activation, negative = inhibition” value was 0.625% (inactive).

On to `COc1cccc(-c2cc(C(=O)N3CCN(c4ccccc4OC)CC3)no2)c1`, for which the “activation, negative = inhibition” value is 0.153% (inactive).

`O=C(Cc1nc2ccccc2[nH]c1=O)c1ccc(Cl)cc1`: the Potency was 2000 nM (active).

As to `COc1ccc(NC(=O)CN(C)C(=O)c2cc(C3CC3)nn2-c2ccccc2)cc1`, the “activation, negative = inhibition” value is -1.8% (inactive).

With `C/C(CC(=O)Nc1ccc(N(C)C)cc1)=N\NC(=O)c1ccccc1F`, the “activation, negative = inhibition” value is -1.52% (inactive).

`Cc1ccc(S(=O)(=O)N(C)C)cc1NC(=O)CN1c2cccc3cccc(c23)S1(=O)=O`: the “activation, negative = inhibition” value was 11% (inactive).

Turning to `Cc1nc2cc(NC(=O)NC3CC3)ccc2n1C`, the “activation, negative = inhibition” value is 17.9% (inactive).

Turning to `CNS(=O)(=O)c1ccc(NC(=O)Nc2ccc3c(c2)OCO3)cc1`, the Potency was 3550 nM (active).

As to `Cc1ccc(C(=O)NNc2ncnc3ccccc23)cc1`, the Potency was 3980 nM (active).

Turning to `Cc1occc1-c1nnc(SCC(=O)NC2CCCCC2)o1`, the “activation, negative = inhibition” value was -0.222% (inactive).

With `O=C(Nc1ccc2c(c1)OCCO2)c1cnccn1`, the Potency was 2000 nM (active).

`Fc1ccc(COc2ccc(-c3nnco3)cc2)cc1`: the Potency was 3980 nM (active).

On to `CCC(C)N(C(=O)CSc1nnnn1-c1ccccc1OC)C1CCS(=O)(=O)C1` (stereo not given), for which the “activation, negative = inhibition” value is 4.43% (inactive).

On to `C=CCn1c(=NC(=O)c2cccs2)sc2cc(NC(C)=O)ccc21`, for which the Potency was 3980 nM (active).

As to `O=C(NCCc1ccc(F)cc1)c1ccc(S(=O)(=O)N2CCCCC2)cc1`, the “activation, negative = inhibition” value is -0.716% (inactive).

`N#C/C(=C1/CCCN1)c1ccccn1`: the “activation, negative = inhibition” value was -3.34% (inactive).

As for `CCCN(C(=O)c1nc2nccc(C)n2n1)c1c(N)n(Cc2ccccc2)c(=O)[nH]c1=O`, the “activation, negative = inhibition” value is -4.22% (inactive).

On to `O=C1c2cccc3c([N+](=O)[O-])ccc(c23)C(=O)N1CC1CCCO1` (stereo not given), for which the “activation, negative = inhibition” value is -27.7% (inactive).

`O=C1C=C(c2cccc(Cl)c2O)C[C@@H](c2ccc(F)cc2)C1`: the “activation, negative = inhibition” value was -8.32% (inactive).

Take `Cc1ccc(CN2CC(C(=O)N3CCN(S(=O)(=O)c4ccccc4)CC3)CC2=O)cc1` (stereo not given): the “activation, negative = inhibition” value is -0.553% (inactive).

Regarding `O=C(OCC(=O)N1CCOCC1)c1ccc2ccccc2c1`, the “activation, negative = inhibition” value was 23.1% (inactive).

As for `Cc1ccccc1OCCC(=O)OCC(=O)NCCc1ccc(S(N)(=O)=O)cc1`, the “activation, negative = inhibition” value is -5.42% (inactive).

As to `O=[N+]([O-])c1ccc2nc(-c3ccccn3)[nH]c2c1`, the Potency was 2510 nM (active).

With `O=C(CSc1nc2[nH]c(=O)[nH]c(=O)c2s1)Nc1cccc(F)c1`, the “activation, negative = inhibition” value was 1.4% (inactive).

`O=C(/C(=C/c1cccc(Cl)c1)c1nc2ccccc2[nH]1)c1ccccc1`: the “activation, negative = inhibition” value is 16.2% (inactive).

Turning to `Cc1ccc(C)c(NC(=O)CSc2nc3c(oc4ccccc43)c(=O)n2-c2ccccc2)c1`, the “activation, negative = inhibition” value was 1.35% (inactive).

For `O=C(Nc1cccc(CCc2ccccn2)c1)c1ccc(Cl)cc1`, the “activation, negative = inhibition” value was -8.69% (inactive).

Turning to `CCC(=O)c1ccc(OCC(=O)Nc2ccc(N3CCCCC3)cc2)cc1`, the “activation, negative = inhibition” value was 0.0254% (inactive).

Regarding `O=C(NCCOc1ccccc1Cl)C(=O)Nc1ccccc1`, the “activation, negative = inhibition” value was 13% (inactive).

In the case of `S=c1[nH]nc(-c2cccnc2)n1/N=C/C(Cl)=C\c1ccccc1`, the Potency is 3160 nM (active).

On to `CN(Cc1ccc(F)cc1)C(=O)COc1ccc2ccccc2c1`, for which the “activation, negative = inhibition” value was 0.291% (inactive).

Take `COc1cc(/C=N\Nc2ccc([N+](=O)[O-])cn2)ccc1OCC(=O)O`: the “activation, negative = inhibition” value is -1.14% (inactive).

Turning to `Cc1ccc(-c2cc(C(=O)N/N=C/C=C/c3ccco3)c3ccccc3n2)cc1C`, the “activation, negative = inhibition” value was 8.94% (inactive).

As for `Cc1ccc(C)c(C(=O)COC(=O)Cn2[nH]c(=O)c3ccccc3c2=O)c1`, the “activation, negative = inhibition” value was 0.526% (inactive).

Turning to `COCCN(C(=O)CC1CCCCC1)c1c(N)n(CC(C)C)c(=O)[nH]c1=O`, the “activation, negative = inhibition” value was 0.171% (inactive).

Regarding `CN(C)S(=O)(=O)c1cc(C(=O)Nc2ccn(C)n2)c(Cl)cc1Cl`, the “activation, negative = inhibition” value is -3.56% (inactive).

With `Cc1cccc(NC(=O)Nc2ccc(OCc3ccccc3)cc2)n1`, the “activation, negative = inhibition” value is -0.949% (inactive).

For `O=C(Nc1ncccc1O)c1ccc(S(=O)(=O)N2CCCCCC2)cc1`, the “activation, negative = inhibition” value was 29.2% (inactive).

In the case of `CCc1nnc(NC(=O)C2CCN(C(=O)c3ccccc3C)CC2)s1`, the “activation, negative = inhibition” value was -6.02% (inactive).

In the case of `CC1CCN(C(NC(=O)c2ccco2)C(=O)c2ccccc2)CC1` (stereo not given), the “activation, negative = inhibition” value was 1.11% (inactive).

Turning to `O=C(NCCSc1ccccc1)c1ccco1`, the Potency was 3550 nM (active).

For the compound `CC(Sc1ncnc2c1cnn2-c1ccccc1)C(=O)Nc1ccc(N2CCOCC2)cc1` (stereo not given), the “activation, negative = inhibition” value is 0.146% (inactive).
